Assay results as given in the supplement of paper PMC11732987, “Enantioselective OTUD7B fragment discovery through chemoproteomics screening and high-throughput optimisation” (Communications Chemistry, 2025).
Unmarked numbers belong to inactive results.

Assays:
Experiment in all cases: log2 ratio of Biotin-Ahx-Ub-VS probe labelling (compound/DMSO); higher = less target engagement, active = hit call of the paper (q ≤ 0.05, log2 ratio ≤ -1)
Conditions in all cases: treatment time: 3 h
[1] = compound: ClCC(=O)NC1CCCc2ccccc12
Method in brief: (§1)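 For activity-based profiling, 495 µg portions of HEK293T lysate in Tris/CHAPS/IGEPAL buffer with protease inhibitors were treated in triplicate with compound at 50 or 200 µM or with DMSO for 3 h. A 1 h incubation with Biotin-Ahx-Ub-VS (0.5 µM final) followed, then NeutrAvidin enrichment, LysC and trypsin digestion and diaPASEF LC-MS/MS. The compound/DMSO base-two log ratios were averaged from median-normalised label-free quantities using an unpaired t-test. Proteins needed at least 2 unique peptides to be included.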

[2] = compound: ClCC(=O)NC1CCOc2ccc(Cl)cc12
Method in brief: as §1

[3] = compound: ClCC(=O)NC1CCSc2ccccc12
Method in brief: as §1

[4] = compound: ClCC(=O)N[C@H]1CCCc2ccccc12
Method in brief: as §1

[5] = compound: Fc1ccc(N2CCN(c3nc4c(CN(C(CCl)=O)CC4)cn3)CC2)cc1.Cl.Cl
Method in brief: as §1

Sequence of UniProt Q9UHP3 (Q9UHP3 whole entry): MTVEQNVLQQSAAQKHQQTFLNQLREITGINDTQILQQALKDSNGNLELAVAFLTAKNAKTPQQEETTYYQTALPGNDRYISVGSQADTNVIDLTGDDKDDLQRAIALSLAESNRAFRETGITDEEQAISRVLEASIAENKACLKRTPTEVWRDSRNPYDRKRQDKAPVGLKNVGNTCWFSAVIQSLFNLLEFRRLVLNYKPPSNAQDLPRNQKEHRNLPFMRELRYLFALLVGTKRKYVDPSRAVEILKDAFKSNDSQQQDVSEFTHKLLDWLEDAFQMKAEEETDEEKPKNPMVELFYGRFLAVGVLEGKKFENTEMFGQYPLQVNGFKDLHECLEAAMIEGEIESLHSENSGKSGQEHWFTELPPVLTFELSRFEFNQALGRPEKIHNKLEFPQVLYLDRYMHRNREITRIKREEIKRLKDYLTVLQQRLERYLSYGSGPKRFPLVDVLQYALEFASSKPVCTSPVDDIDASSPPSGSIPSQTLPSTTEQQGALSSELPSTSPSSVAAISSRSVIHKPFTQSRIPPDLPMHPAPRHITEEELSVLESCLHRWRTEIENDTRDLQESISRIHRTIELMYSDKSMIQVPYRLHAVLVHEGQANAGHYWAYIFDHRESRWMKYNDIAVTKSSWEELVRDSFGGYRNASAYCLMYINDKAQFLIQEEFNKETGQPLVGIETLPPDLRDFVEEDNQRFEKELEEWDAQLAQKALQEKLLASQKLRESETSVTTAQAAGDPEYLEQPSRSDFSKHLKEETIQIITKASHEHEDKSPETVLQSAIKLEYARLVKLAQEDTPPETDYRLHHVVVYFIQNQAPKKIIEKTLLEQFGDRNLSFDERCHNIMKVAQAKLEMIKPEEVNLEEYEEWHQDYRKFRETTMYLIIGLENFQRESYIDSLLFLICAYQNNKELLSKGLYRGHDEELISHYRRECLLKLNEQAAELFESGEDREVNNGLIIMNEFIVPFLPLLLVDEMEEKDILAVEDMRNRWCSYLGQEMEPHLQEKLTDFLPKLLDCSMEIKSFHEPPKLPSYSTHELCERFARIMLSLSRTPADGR
Sequence of UniProt O75317 (O75317 whole entry): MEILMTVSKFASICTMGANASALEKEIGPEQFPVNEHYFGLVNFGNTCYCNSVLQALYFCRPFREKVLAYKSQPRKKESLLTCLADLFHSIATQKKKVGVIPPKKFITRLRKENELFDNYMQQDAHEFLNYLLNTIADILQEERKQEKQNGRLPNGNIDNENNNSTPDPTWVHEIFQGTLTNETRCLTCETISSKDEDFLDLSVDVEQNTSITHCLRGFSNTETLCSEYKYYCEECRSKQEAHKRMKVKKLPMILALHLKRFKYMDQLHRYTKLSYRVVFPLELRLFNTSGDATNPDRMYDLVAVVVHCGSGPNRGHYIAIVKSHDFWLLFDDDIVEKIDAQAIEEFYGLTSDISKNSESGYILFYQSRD
Sequence of UniProt Q01804 (Q01804 whole entry): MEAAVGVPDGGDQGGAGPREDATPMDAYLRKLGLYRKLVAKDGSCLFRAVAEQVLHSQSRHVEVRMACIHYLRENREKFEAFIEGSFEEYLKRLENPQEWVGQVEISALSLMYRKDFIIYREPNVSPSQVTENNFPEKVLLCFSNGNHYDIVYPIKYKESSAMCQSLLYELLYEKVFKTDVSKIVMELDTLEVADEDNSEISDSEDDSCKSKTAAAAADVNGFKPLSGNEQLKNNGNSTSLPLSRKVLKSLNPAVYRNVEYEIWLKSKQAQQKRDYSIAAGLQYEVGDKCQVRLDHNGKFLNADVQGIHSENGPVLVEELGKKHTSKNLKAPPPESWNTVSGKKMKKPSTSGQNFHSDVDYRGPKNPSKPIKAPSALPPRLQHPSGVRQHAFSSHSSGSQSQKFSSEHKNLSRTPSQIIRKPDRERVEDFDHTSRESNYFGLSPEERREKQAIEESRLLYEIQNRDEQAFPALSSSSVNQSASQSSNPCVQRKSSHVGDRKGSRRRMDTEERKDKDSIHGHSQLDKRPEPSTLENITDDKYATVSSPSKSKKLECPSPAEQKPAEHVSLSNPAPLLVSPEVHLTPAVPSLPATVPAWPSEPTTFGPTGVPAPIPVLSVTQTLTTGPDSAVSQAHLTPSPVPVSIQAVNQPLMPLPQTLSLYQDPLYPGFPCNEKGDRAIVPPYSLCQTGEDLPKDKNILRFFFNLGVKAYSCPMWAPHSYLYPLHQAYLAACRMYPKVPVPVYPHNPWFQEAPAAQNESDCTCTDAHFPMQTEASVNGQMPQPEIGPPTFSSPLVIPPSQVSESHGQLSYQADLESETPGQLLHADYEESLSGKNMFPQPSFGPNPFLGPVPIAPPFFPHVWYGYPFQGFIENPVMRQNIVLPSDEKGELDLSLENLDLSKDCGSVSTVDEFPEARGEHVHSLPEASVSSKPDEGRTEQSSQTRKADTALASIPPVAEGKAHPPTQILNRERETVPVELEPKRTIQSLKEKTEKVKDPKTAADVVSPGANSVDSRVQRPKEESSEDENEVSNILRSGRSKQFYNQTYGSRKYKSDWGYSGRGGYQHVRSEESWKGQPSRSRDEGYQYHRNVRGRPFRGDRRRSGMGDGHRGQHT
Sequence of UniProt Q9P2H5 (Q9P2H5 whole entry): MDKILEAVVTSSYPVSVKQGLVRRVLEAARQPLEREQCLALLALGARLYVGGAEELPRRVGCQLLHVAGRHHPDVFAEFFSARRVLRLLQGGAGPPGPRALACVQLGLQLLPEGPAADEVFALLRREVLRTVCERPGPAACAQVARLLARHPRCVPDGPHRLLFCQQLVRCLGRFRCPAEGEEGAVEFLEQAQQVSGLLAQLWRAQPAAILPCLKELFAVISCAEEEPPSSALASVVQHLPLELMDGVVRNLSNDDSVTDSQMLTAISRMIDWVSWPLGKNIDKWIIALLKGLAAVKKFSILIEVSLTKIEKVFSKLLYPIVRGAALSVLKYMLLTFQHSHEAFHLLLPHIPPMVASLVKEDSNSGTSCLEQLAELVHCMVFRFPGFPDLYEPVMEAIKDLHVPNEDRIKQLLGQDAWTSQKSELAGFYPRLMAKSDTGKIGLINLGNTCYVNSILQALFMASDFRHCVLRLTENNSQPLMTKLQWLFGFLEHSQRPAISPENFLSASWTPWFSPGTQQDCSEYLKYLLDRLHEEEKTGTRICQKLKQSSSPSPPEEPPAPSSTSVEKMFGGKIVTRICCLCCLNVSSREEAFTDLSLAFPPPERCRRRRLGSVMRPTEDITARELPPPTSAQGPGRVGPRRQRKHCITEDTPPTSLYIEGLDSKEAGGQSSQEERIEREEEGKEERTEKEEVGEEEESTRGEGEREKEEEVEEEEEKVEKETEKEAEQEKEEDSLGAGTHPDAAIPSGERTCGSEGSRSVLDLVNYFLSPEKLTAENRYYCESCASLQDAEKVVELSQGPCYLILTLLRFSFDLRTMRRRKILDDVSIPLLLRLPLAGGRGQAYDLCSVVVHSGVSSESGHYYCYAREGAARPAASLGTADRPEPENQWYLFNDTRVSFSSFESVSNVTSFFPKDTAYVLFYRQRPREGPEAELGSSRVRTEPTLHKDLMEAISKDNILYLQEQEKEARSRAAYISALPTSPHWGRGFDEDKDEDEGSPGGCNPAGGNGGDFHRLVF
Sequence of UniProt Q9UPT9 (Q9UPT9 whole entry): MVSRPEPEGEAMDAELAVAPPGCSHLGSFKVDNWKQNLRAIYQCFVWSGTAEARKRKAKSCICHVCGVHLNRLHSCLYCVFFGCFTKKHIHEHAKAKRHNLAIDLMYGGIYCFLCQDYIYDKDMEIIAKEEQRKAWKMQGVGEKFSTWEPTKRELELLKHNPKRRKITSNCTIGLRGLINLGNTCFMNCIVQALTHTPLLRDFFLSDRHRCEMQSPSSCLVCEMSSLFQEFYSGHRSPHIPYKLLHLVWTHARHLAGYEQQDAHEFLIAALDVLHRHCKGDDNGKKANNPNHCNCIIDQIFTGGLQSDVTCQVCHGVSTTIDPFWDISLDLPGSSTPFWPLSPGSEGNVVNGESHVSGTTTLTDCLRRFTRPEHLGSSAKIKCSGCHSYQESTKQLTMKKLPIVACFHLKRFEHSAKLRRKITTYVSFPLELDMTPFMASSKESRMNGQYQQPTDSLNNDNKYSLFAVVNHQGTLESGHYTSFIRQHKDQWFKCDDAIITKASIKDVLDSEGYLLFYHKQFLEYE
Sequence of UniProt Q96FW1 (Q96FW1 whole entry): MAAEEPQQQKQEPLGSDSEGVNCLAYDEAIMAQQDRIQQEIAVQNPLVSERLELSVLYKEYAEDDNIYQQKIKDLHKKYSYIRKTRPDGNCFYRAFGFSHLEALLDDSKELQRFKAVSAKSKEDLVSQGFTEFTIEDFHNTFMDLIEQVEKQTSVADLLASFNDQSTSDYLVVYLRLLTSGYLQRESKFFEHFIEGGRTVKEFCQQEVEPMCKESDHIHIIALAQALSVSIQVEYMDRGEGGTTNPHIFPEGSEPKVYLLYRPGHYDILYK
Sequence of UniProt Q92905 (Q92905 whole entry, looked up): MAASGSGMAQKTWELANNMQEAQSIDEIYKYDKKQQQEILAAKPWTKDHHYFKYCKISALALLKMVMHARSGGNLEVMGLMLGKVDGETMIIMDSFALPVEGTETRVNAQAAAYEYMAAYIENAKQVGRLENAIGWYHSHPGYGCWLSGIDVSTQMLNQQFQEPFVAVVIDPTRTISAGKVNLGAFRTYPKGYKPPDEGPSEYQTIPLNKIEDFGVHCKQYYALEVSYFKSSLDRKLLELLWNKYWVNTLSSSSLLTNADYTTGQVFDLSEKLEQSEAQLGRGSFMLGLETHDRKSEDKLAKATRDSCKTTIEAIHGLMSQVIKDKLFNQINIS
Sequence of UniProt P51665 (P51665 whole entry): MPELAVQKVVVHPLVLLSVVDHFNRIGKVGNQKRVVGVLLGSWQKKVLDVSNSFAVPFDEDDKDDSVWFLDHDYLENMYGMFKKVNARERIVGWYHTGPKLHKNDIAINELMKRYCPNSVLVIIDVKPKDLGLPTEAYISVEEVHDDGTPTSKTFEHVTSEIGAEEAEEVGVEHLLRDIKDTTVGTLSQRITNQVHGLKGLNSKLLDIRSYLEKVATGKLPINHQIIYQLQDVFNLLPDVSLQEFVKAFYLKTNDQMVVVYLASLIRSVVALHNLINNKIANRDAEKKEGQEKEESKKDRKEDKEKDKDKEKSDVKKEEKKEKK

Target	log2 ratio of Biotin-Ahx-Ub-VS probe labelling ([1]; compound concentration: 50uM)	log2 ratio of Biotin-Ahx-Ub-VS probe labelling ([1]; compound concentration: 200uM)	log2 ratio of Biotin-Ahx-Ub-VS probe labelling ([2]; compound concentration: 50uM)	log2 ratio of Biotin-Ahx-Ub-VS probe labelling ([2]; compound concentration: 200uM)	log2 ratio of Biotin-Ahx-Ub-VS probe labelling ([3]; compound concentration: 50uM)	log2 ratio of Biotin-Ahx-Ub-VS probe labelling ([3]; compound concentration: 200uM)	log2 ratio of Biotin-Ahx-Ub-VS probe labelling ([4]; compound concentration: 50uM)	log2 ratio of Biotin-Ahx-Ub-VS probe labelling ([4]; compound concentration: 200uM)	log2 ratio of Biotin-Ahx-Ub-VS probe labelling ([5]; compound concentration: 50uM)	log2 ratio of Biotin-Ahx-Ub-VS probe labelling ([5]; compound concentration: 200uM)
OTUB1 (UniProt Q96FW1)	-0.212	-0.0215	-0.31	-0.319	0.00122	-0.246	0.0292	-0.0965	0.0783	-0.137
USP9X (UniProt Q93008)	-0.0287	-0.0252	-0.131	-0.237	0.0883	-0.151	0.0465	-0.214	-0.231	-1.53 (active)
UCHL5 (UniProt Q9Y5K5)	-0.182	-0.0853	-0.308	-0.472	0.0503	-0.365	-0.0983	-0.443	-0.226	-1.37 (active)
USP34 (UniProt Q70CQ2)	-0.752	-0.268	0.178	0.0865	-0.0836	-0.557	-0.0266	0.046	-0.25	-0.554
USP25 (UniProt Q9UHP3)	-0.808	0.0737	0.221	0.509	-0.0574	-0.126	-0.809	-1.97 (active)	0.382	-1.03
COPS5 (UniProt Q92905)	-0.103	0.0648	-0.403	-0.0328	-0.0481	0.169	-0.289	-0.229	-0.304	0.0806
PSMD7 (UniProt P51665)	-5.4	-0.933	-1.46	0.606	0.408	0.0589	1.77	0.0535	-0.177	-1.73
USP19 (UniProt O94966)	-0.205	-0.219	-0.252	-0.38	-0.00658	-0.393	-0.0565	-0.411	-1.25 (active)	-3.86 (active)
OTUD4 (UniProt Q01804)	-1.22 (active)	-1.53 (active)	-0.449	-1.11 (active)	-1.2 (active)	-1.84 (active)	-1.48 (active)	-1.79 (active)	-0.0534	-0.739
USP12 (UniProt O75317)	-0.289	-0.199	-0.354	-0.202	-0.191	-0.363	-0.253	-0.148	-0.289	-1.16 (active)
UniProt Q9P2H5	-0.0608	0.0712	-0.42	-0.205	0.0602	-0.0405	-0.178	-0.0371	-0.262	-1.08 (active)
USP22 (UniProt Q9UPT9)	-0.085	-0.0777	-0.0691	-0.277	0.136	-0.123	0.101	-0.302	-0.16	-0.168
